Reference: PubChem BioAssay AID1259370 (Center for Chemical Genomics, University of Michigan, 2018)
The whole screen tested about 94,000 compounds, of which about 680 (0.72%) were called active. Shown is part of a subset that was picked to be rich in actives. A number with no mark means an inactive call. No stated cut-off is given here; in the data, active means z-score above about 3.2; inactive means the rest.

molecular target: M-phase inducer phosphatase 2 (Homo sapiens) + Cyclin-dependent kinase 2 (Homo sapiens) + Cyclin-A2 (Homo sapiens) (UniProt P30305+P24941+P20248); test: primary biochemical HTRF screen for blockers of M-phase inducer phosphatase 2 binding to CDK2/cyclin A (AID 1259370); conditions: HTRF CDC25B-CDK2/CyclinA binding, anti-His/anti-Flag; hits give high values

Structure (SMILES)	z-score
CCOc1ccc(C2CC(=O)N3CN(c4ccc(OC)cc4OC)CSC3=C2C#N)cc1OC (stereo not given)	3.34 (active)
CCOc1ccc(OCCSc2nc3ccccc3n2CC(=O)O)cc1	-2.11
COc1ccc(N2CSC3=C(C#N)C(c4cccc(Br)c4)CC(=O)N3C2)cc1 (stereo not given)	4.67 (active)
COc1cccc(OCC(O)Cn2c[n+](C)c3cc(C)c(C)cc32)c1 (stereo not given)	0.54
Clc1ccc(C=NCc2cccnc2)c(Cl)c1	0.36
O=C(/C=C/c1cccc([N+](=O)[O-])c1)Nc1ccc(O)c(-c2nc3ccccc3o2)c1	-3.5
COC(=O)c1ccc2snnc2c1	-0.98
CN1CCN(c2cc(NCCCC(=O)O)c3c4c(onc24)-c2ccccc2C3=O)CC1	0.14
CCc1cc2c(cc3c(=O)n(CC(=O)NCCCOC)nc(CC)n32)s1	-1.5
O=C(NC1CCc2ccccc21)c1cc2c(s1)CCC2 (stereo not given)	-1.04
O=C(/C=C/c1ccc(Cl)cc1)Nc1ccc(-c2nc3ccccc3o2)c(O)c1	-2.66
Cc1ccc2oc(-c3cccc(N4C(=O)c5cccnc5C4=O)c3)nc2c1	16 (active)
CCOc1cc(-n2cnnn2)c(OCC)cc1N	14.4 (active)
Cn1c(=O)n(C)c2cc(S(=O)(=O)Nc3ccc(F)cc3)ccc21	-0.14
Cc1ccccc1-c1noc(-c2ccc(F)cc2)n1	-0.49
O=C(CSc1ncnc2nc[nH]c12)c1ccc(O)c(O)c1	2.58
Cc1n[nH]c(=O)c2nn(-c3ccccc3)c(C)c12	0.76
O=C(Nc1ccc(O)c(-c2nc3ccccc3s2)c1)C(c1ccccc1)c1ccccc1	-2.45
COc1cc(C2CC(=O)Nc3c2cc(Br)c2ccccc32)ccc1O (stereo not given)	-0.73
Cc1nc2sc(C(c3cccc(Cl)c3)N3CCN(c4ccccc4)CC3)c(O)n2n1 (stereo not given)	-0.28
Cc1ccc(N(CC(=O)NC(C(C)C)C(C)C)S(C)(=O)=O)cc1Cl	-1.52
CC1=C(c2cccc(Br)c2)S(=O)(=O)N=C1Nc1ccccc1C	-2.29
CC(C)(C)c1cn2c3ccccc3n(CCN3CCOCC3)c2n1	0.1

Structure (SMILES)	z-score
CSc1nc(N/C=C(\C#N)C(=O)c2cccs2)n2nc(C)cc2n1	-0.94
Cc1ccc2oc(-c3ccc(C)c(N)c3)nc2c1	-1.15
CCOC(=O)c1cn(-c2cccc(F)c2)nn1	-1.61
COc1ccc(-c2csc(-c3cc4c([nH]c3=O)CC(c3ccco3)CC4=O)n2)cc1F (stereo not given)	12.9 (active)
CN(Cc1ccccc1)c1oc(-c2ccc(COc3ccccc3)o2)nc1C#N	1.1
CNC(=O)c1c(NC(=O)c2cc(=O)c3ccccc3o2)sc2c1CCCC2	-0.57
CSC1=C(C#N)C(c2ccccc2C)CC(=O)N1 (stereo not given)	-0.39
Cc1cc2c(c(=O)n1CC1CCCO1)C(c1cccc(Br)c1)C(C#N)=C(N)O2 (stereo not given)	-0.22
C=CCN(c1ccccc1)S(=O)(=O)c1cc(Br)cc2c1N(C(C)=O)C(C)C2 (stereo not given)	0.27
Cn1c(=O)c2c(c3ccccc31)OC(=O)CC2c1ccc(Br)cc1 (stereo not given)	-0.71
CCOC(=O)C1=C(C)NC2=C(C(=O)CC(c3cccs3)C2)C1c1cc(Br)ccc1F (stereo not given)	-0.66
ONC(=Nc1ccc2c(c1)OCO2)C(=Nc1ccc2c(c1)OCO2)NO	20.3 (active)
CCOC(=O)C(Sc1nc(N2CCOCC2)c2c(c1C#N)CC(C)(C)OC2)c1ccccc1 (stereo not given)	-1.85
COc1ccc(OC)c(C2C(C#N)=C3N=C(N)c4ccccc4N3C3=C2C(=O)CCC3)c1 (stereo not given)	0.51
CCC(C)NC(=O)C1CCN(C(=O)c2sccc2-n2cccc2)CC1 (stereo not given)	-1.11
COc1ccccc1-c1nnc(SCc2ccc(F)cc2)o1	1.82
CCC(C)N(CCNC(=O)Nc1cn(C)c(=O)c2ccccc12)Cc1ccco1 (stereo not given)	12.3 (active)
COc1cc(NC(=O)c2nn3c(C(F)(F)F)cc(-c4cccs4)nc3c2Cl)cc([N+](=O)[O-])c1	-3.72
CCOC(=O)c1c(N)sc2c1CCN(C(C)=O)C2	-2.08
CC(C)Cc1c(O)nc(SCC(=O)NCc2ccco2)[nH]c1=O	0.23
COc1cc(C2CC(=O)N3CN(c4ccc(Br)cc4)CSC3=C2C#N)ccc1O (stereo not given)	0.91
CCN(CC)S(=O)(=O)c1nnc(NC(=O)C(C)C)s1	-1.69
